# The list is not random: actives were taken first. Their share in the collection is about 2.8%.
# KDM5B inhibitor: Primary screen for KDM5B Histone Demethylases FDH-coupled qHTS; KDM5B demethylase, FDH-coupled NADH fluorescence (FDH is formaldehyde dehydrogenase); Potency, µM (top dose mostly 57.7 µM), hits mostly inhibitors; 220,000 compounds, 2.6% hits; active means well fitted inhibition curve with a large enough effect; inconclusive means small, poorly fitted or top-dose-only effect; inactive means no such curve, though single readings can be large or run the other way; further: nearly all actives have a fitted effect of over 70% in size
#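 Here, H3K4me3 peptide (12.5 µM in substrate mix) is demethylated by KDM5BΔAP, 200 nM final, after 10 min compound exposure. Formaldehyde product is coupled through FDH (0.25 U/mL in mix) to NADH fluorescence; 30-min ΔRFU feeds dose-response curves.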
# IP6K1 inhibitor: Primary qHTS assay for small molecule inhibitors of Inositol hexaphosphate kinase 1 (IP6K1) | Inositol hexakisphosphate kinase 1 (Homo sapiens), Q92551 | IP6K1 kinase, ADP-Glo luminescence, 2 h; stronger effect = lower value | activity change, % (series mostly up to about 58 µM) | 140,000 compounds, 0.81% hits | AID 1645851, 2021; in the data active means activity change below about -25%
# Target sequence (Q92551 whole entry, looked up): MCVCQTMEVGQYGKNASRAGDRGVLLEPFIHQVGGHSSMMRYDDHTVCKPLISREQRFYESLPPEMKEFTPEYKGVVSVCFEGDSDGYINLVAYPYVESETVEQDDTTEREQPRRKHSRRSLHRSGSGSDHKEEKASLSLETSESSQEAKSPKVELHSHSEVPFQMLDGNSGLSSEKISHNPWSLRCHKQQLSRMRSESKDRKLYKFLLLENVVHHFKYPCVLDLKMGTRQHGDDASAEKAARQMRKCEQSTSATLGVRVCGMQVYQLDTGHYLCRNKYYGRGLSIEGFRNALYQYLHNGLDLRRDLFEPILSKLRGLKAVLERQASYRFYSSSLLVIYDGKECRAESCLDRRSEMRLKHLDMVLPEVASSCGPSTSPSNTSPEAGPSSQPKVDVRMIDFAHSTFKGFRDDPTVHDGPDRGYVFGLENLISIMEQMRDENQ
#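 ADP-Glo luminescence measures ADP made by human IP6K1 during a 2 h RT reaction with ATP/IP6 (mix at 1.3 mM/130 uM); top library doses 57.5 and 19.1 uM final.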
# A number is an active result; 0 = inactive; ? = inconclusive; - = not tested or not shown.
SMILES,KDM5B inhibitor,IP6K1 inhibitor
COc1ccc(Cn2c(=O)c(C(=O)N3CCN([S+](=O)([O-])c4ccccc4)CC3)nc3cccnc32)cc1,-,0
COc1cccc(-c2c(C(=O)NCc3ccccn3)nc3sccn23)c1,-,0
Cc1ccc(N2CCN(C(=O)Cc3c(C(=O)O)c(C)cn3C)CC2)c(C)c1,0,0
CC(C)(C)C(=O)N1CCC2(CC1)CCN(Cc1cccs1)c1ccccc1O2,?,0
C[C@]1(CO)[C@H]2Cc3sc(NC(=O)c4ccc(F)cc4)nc3[C@@H](CC(=O)O)[C@]2(C)CC[C@H]1O,0,0
CCCc1noc(-c2ccn3c(CNC(=O)c4cc(F)ccc4F)nnc3c2)n1,32µM,0
COC(=O)c1c(SCC(=O)Nc2ccccc2C(F)(F)F)[nH]c2ccc(Cl)cc2c1=O,0,0
COc1ccccc1C(=O)Nc1ccnn1C1CCN(c2nccc(N)n2)CC1,?,0
CCN(c1ccc(NC(=O)CSc2ncnc3ccccc23)cc1)C(C)C,0,-
CCOC(=O)C1c2c(OC)ccc3c2C(=CC(C)(C)CO3)CN1C(=O)C1CC1 (stereo not drawn),-,0
Nc1ncccc1CN1CCCC12CCN(c1ccc(C(F)(F)F)cn1)CC2,?,0
COc1cccc(-c2cc(-c3cccnc3)c3cncn3c2)c1OC,35.5µM,0
CC(C)(C)c1ccc(C(=O)Nc2nc3c(s2)C[C@@H]2[C@](C)(CO)[C@H](O)CC[C@@]2(C)[C@@H]3CC(=O)NCc2ccco2)cc1,17.8µM,0
COc1cc2nc(-c3cc4c(c(OC)c3)OCCNC4)cc(C)c2cc1OC,32µM,0
Cn1c(=O)c2ccnn2c2ccc(C(=O)NCC3CCN(Cc4cccc(F)c4)CC3)cc21,28µM,0
Cc1cccc(C(=O)N2CCC(c3nc(C4CCOCC4)no3)C2)c1 (stereo not drawn),?,0
Cc1ccccc1-n1nc(-c2c(C)nc3scc(CC(=O)NCC(C)C)n3c2=O)cc1C,28µM,0
Cc1nn(-c2ccc(C(C)(C)C)cc2)c(C)c1[C@@H]1C=C[C@@H](NC(=O)NCc2ccccc2)C1,32µM,0
CCS(=O)(=O)c1ccc2oc([C@H]3CCN(Cc4ccc(OC)cc4)C3)nc2c1,?,0
CCOc1ccc(C(=O)Nc2ccccn2)c(OCC)c1,0,-
Cc1ccc(C(=O)N2CCN(c3cc(-c4ccccc4)[nH]n3)CC2)cc1F,0,0
C=CCNc1nc(C(=O)OCC(=O)c2ccc(C3CCCCC3)cc2)cs1,0,-
Cc1ccc(-n2nc(-c3c(C)nc4scc(CC(=O)NCc5ccccc5)n4c3=O)cc2C)cc1,?,0
COc1ccc(-c2[nH]ncc2CN2CCc3nc(N4CCN(C)CC4)[nH]c(=O)c3CC2)cc1,0,0
CC1=C[C@@H](CNC(=O)C(C)(C)C)[C@H](C(C)C)C[C@H]1CC(=O)N1CCN(c2ccccn2)CC1,20µM,0
SMILES,KDM5B inhibitor,IP6K1 inhibitor
N#Cc1cccc(C(=O)NCC(=O)N2CCCCCCNC(=O)CC2c2ccccc2)c1 (stereo not drawn),0,0
Cc1cccc(NC(=O)COc2ncnc3ccccc23)c1C,0,-
CCC12CN3CC(CC)(CN(C1)C3c1ccc(C)cc1)C2=O (stereo not drawn),0,-
Cc1ccc(-n2ncc(C(=O)N3CCN(c4cccc(C)c4C)CC3)c2C2CCNCC2)c(C)c1,?,0
CCn1ncc(CN2CCCC23CCN(c2ccc(C(F)(F)F)cn2)CC3)c1C,28µM,0
CN(Cc1cccc(Cl)c1Cl)c1ccc(S(N)(=O)=O)cn1,0,-
CCOc1ccc(CNC(=O)c2cnc3sc(N4CCOCC4)nn3c2=O)cc1,0,0
Cn1c(-c2ccc(CN3CC[C@H]4CNC[C@H]43)o2)nc2ccccc21,?,0
CC(C)[C@H](NC(=O)[C@H](C(C)C)n1nnc2ccccc2c1=O)C(=O)O,0,-
Cc1ccc(OCCn2c(CN3CCOCC3)nc3ccccc32)cc1,0,-
CCCCNC(=O)Cc1csc2nc(C)c(-c3cc(C)n(-c4ccc(F)cc4)n3)c(=O)n12,28µM,0
CCn1c(=O)c(-c2noc(C(=O)N3CCC(c4ccccc4)C3)n2)nn(-c2ccc(C)cc2)c1=O (stereo not drawn),0,-
O=C(N[C@H](c1ccccn1)C1CC(O)C1)c1cnc2ccccn2c1=O (stereo partly drawn),25µM,0
Cc1nn(C)cc1CN1C[C@@H](CO)[C@H](c2ccccn2)C1,0,0
CN(C)[C@@H]1C[C@@H](CO)N(Cc2cc(=O)n3c4c(cccc24)CCC3)C1,22µM,0
COc1ccc(NC(=O)C2(C)CCc3cnc(N4CCOCC4)nc32)cn1 (stereo not drawn),35µM,0
COc1ccc(CNC(=O)C2(c3ccc(NC(C)=O)cc3)CCC2)cc1,0,0
Cc1cc2c(-c3ccc(CO)cc3)nc(-c3c(C)noc3C)cc2[nH]1,0,0
C[S+](=O)([O-])c1ccc(-c2nc(C(=O)N3CCCC3)n3ccncc23)cc1,?,0
COc1ccc(-c2cc(C(=O)NCCc3cnc[nH]3)c3c(c2)N(C)CCO3)cc1OC,32µM,0
CN(C)C(=O)CNC(=O)c1cc2sccc2n1Cc1ccccc1Cl,0,-
Cc1ccc(-c2ccc3nnc(CNC(=O)CNC(=O)c4ccccc4)n3n2)cc1,32µM,0
Cc1noc(C)c1C1CCCN1Cc1cn(-c2ccccc2)nn1 (stereo not drawn),0,0
Cc1ccc(-c2ccc3nnc(CNC(=O)COc4ccc(F)cc4)n3n2)cc1C,?,0
CCCCn1c(N)c(N(CC)C(=O)c2ccc(OC(F)(F)F)cc2)c(=O)[nH]c1=O,0,-
SMILES,KDM5B inhibitor,IP6K1 inhibitor
Cc1ccc(-c2cc(C(=O)NCc3cnn(C)c3)c3cc(Br)ccc3n2)cc1,0,0
COCC1CN(C(=O)c2ccc(C)c(C)c2)CC12CCNCC2 (stereo not drawn),0,0
CCCCC1CCC(c2ccc(-c3ccc(CC)cc3)nc2)CC1 (stereo not drawn),0,-
CC1CCN(c2nc3c(-c4cccc(Br)c4)nnn3c3ccccc23)CC1,0,0
Cc1cccn2c(=O)c3cc(C(=O)N4CCN(c5ccccc5)CC4)sc3nc12,0,-
CN(C)C[C@@H]1CN(c2ncccn2)C[C@H]1NC(=O)c1ccccc1F,28µM,0
CCc1noc(-c2ccn3c(CNC(=O)c4c(F)cccc4F)nnc3c2)n1,0,0
CCS(=O)(=O)c1ccc2oc([C@H]3CCN(Cc4c[nH]c5ccccc45)C3)nc2c1,32µM,0
O=C(Nc1cccnc1)c1nc2c(o1)CCN(Cc1cccc(O)c1)CC2,0,0
CCN(CC)c1cc(CCC(=O)N2CCC(C)CC2)ccn1,25µM,0
CC(=O)Nc1ccc(S(=O)(=O)N2C[C@@H]3C[C@H](C2)c2ccc(-c4ccccc4C)c(=O)n2C3)cc1,25.1µM,0
CCOCCn1c(=O)[nH]c2cc(C(=O)NCCc3ncccc3C)ccc21,?,0
COc1cc(Nc2nc3ccccc3nc2NS(=O)(=O)c2cccc(Cl)c2)cc(OC)c1,0,-
O=C(Nc1ccc(C2(C(=O)N3CCN(c4ccccn4)CC3)CCCCC2)cc1)C1CC1,28µM,0
COc1nccnc1NC1CCN(C(=O)Cc2ccsc2)CC1,32µM,0
Cc1ccc2nc(C(=O)N(C)Cc3cc(-c4cccnc4)no3)cn2c1,0,0
Cc1ccc(-c2ccc3nnc(CNC(=O)COc4cccc(C)c4)n3n2)cc1,10µM,0
O=C(c1nc(-c2ccc(Cl)nc2)c2ccccn12)N1CCN(c2ncccn2)CC1,?,0
O=C1c2cc(N3CCOCC3)nc(-c3ccccc3Oc3ccccc3)c2CN1C1COC1,28.2µM,0
COc1cccc(NC(=O)c2cnc3c(c2)N(C(=O)Cc2cn(C)c4ccccc24)CCC3)c1,?,0
Cc1ccc(S(=O)(=O)NCCc2csc(-c3cccc(F)c3)n2)c(C)c1,0,-
CNC(=O)c1ccc2c(c1)n(Cc1ccc(OC)cc1)c(=O)c1ccnn12,0,0

# High-throughput results deposited in PubChem by National Center for Advancing Translational Sciences (NCATS).
